# Peg3 prom inh = reduces Peg3 promoter-driven luciferase expression in HeLa; HeLa PEG-Prom luciferase reporter, luminescence, overnight; inhibition, % at 20 µM; hit rate 1.7% among 360,000;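 active means inhibition of at least 50% at 20 µM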
# CF NFkB inh = blocks PAF-induced NF-kB reporter in cystic fibrosis cells; KKLEB NF-kB-GFP reporter, GFP fluorescence overnight; inhibition, % at 5 µM; hit rate 0.86% among 360,000; AID 588850;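 active means at least 50% inhibition at 5 µM, scaled per plate between neutral and stimulator controls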;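 further: PAF is a Pseudomonas aeruginosa culture filtrate used as stimulus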
# KKLEB tox = counter-screen for CF NF-kB inhibitors: cytotoxicity; KKLEB CF airway cells viability, ATPlite luminescence, overnight; hits give low values; cells stimulated with P. aeruginosa culture filtrate; activity change (cytotoxicity), % at 5 µM; hit rate 0.36% among 360,000;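 active means corrected activity change at or below -50% at 5 µM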
# TWEAK-Fn14 inh = TWEAK-Fn14 signaling inhibition. TWEAK-stimulated Fn14 reporter cells, luciferase luminescence, 8 h. hit rate 2% among 360,000. inhibition, % at 10 µM; in the data active means inhibition above about 50%
# TROY NFkB inh = inhibitors of TROY-dependent NF-kB signaling | Q293 LMP1-TROYcd NF-kB luciferase reporter, 4 h | inhibition, % at 10 µM | hit rate 0.98% among 360,000 | AID 1347056;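 active means compounds whose plate-normalised and pattern-corrected inhibition of the luciferase reporter signal at the single screening dose is 50% or more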
# HIF-2a block = HIF-2a inhibition. 786-0 RCC cells HIF-2a reporter, luciferase luminescence, overnight. inhibition, % at 18.8 µM. hit rate 0.72% among 360,000;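 active means inhibition of the luminescence signal of 40% or more relative to plate controls, in a single-dose primary screen at 18.75 µM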
# A number is an active result; - = inactive; . = no result shown. The list is not random: actives were taken first. Their share in the collection is about 4%.
SMILES,Peg3 prom inh,CF NFkB inh,KKLEB tox,TWEAK-Fn14 inh,TROY NFkB inh,HIF-2a block
COCCCNC(=O)c1c(N)n(/N=C/c2cccs2)c2nc3ccccc3nc12,-,-,-,-,-,-
CCCCn1c(N)c(N(CCOC)C(=O)CC(NC(=O)c2ccccc2Cl)c2ccccc2)c(=O)[nH]c1=O (stereo not given),-,-,-,-,-,-
CCOC(=O)c1cnc(SC)nc1Oc1cccc(NS(=O)(=O)c2ccccc2)c1,-,-,-,55,-,-
O=C(Oc1cncc(Cl)c1)c1ccco1,-,-,-,-,-,-
CC(C)c1nnc(NC(=O)c2ccc3c(c2)OCO3)s1,-,-,-,73,-,-
COc1cccc(NC(=O)Nc2nc(SC)ns2)c1,-,-,-,56,-,-
COc1ccc(OC)c(NC(=O)Nc2nc(C(N)CCc3ccccc3)cs2)c1 (stereo not given),100,-,-,-,-,-
CCCCN(C(=O)c1ccccc1F)c1c(N)n(CCC)c(=O)[nH]c1=O,73.2,-,-,-,-,-
Oc1ccc(C[C@H]2CNC(=S)N2C[C@H]2CCCN2C[C@H](Cc2ccccc2)N2C[C@H](Cc3ccc(O)cc3)N(CCc3ccccc3)C2=S)cc1,76,-,-,-,-,-
CC1=C(C(=O)N(C(C)C)C(C)C)CC(CC(=O)NCc2cccc3ccccc23)C(=O)N1CCC1=CCCCC1 (stereo not given),-,-,-,-,-,-
CCN1Cc2c(/C=C/c3ccccc3)nc3ccc(OC)cc3c2N(c2cccc(Cl)c2)C1,101,-,-,-,-,-
Cc1cccc(C(=O)N[C@H](C(=O)Nc2ncc(C)s2)C(C)C)c1,60,-,-,-,-,-
CC(=O)Oc1cccc(N2C(=O)c3cccc4c([N+](=O)[O-])ccc(c34)C2=O)c1,-,-,-,-,-,-
Cc1ccnc(NC(=O)Nc2cccc(F)c2)n1,-,-,-,-,-,-
COc1ccccc1C(C(=O)c1ccccc1)c1ccc(O)cc1 (stereo not given),.,.,.,.,.,-
C=C(C)c1nc(Oc2ccccc2)nc(Oc2ccccc2)n1,106,-,-,-,-,-
CC1CCC(NC(=O)CCCn2sc3ccccc3c2=O)CC1 (stereo not given),-,-,-,-,-,-
COc1ccc(-c2cc(C(=O)N3CCCC3)no2)cc1,-,-,-,57,59,-
Cc1cnc(NC(=O)c2sc3ccccc3c2Cl)s1,-,-,-53.5,85.1,-,-
CC(C)(C)OC(=O)C[C@H]1C/C=C\C[C@@H](CC(=O)N(CCO)Cc2ccccc2)C(=O)N[C@H](Cc2c[nH]c3ccccc23)COC1=O,-,-,-,-,-,-
O=C1CCCC2=C1C1(CCCC1)N=C(Nc1nc3cc(-c4ccccc4)ccc3o1)N2,-,-,-,64.3,-,-
C/C(=N\Nc1ccc(C(=O)O)cc1)c1ccc(Br)cc1,-,-,-,66,-,-
CCCOC(=O)C1=C(C)NC(=O)NC1c1cccc2ccccc12 (stereo not given),-,-,-,-,-,-
CCN(CC)CCNC(=O)c1ccc(NC(=O)c2cn(-c3ccccc3)nc2-c2cccs2)cc1,106,-,-,-,-,-
COc1ccc(-c2ccccc2)cc1NC(=O)C1(C)CCN1C(=O)C(C)C (stereo not given),-,-,-,-,-,-
SMILES,Peg3 prom inh,CF NFkB inh,KKLEB tox,TWEAK-Fn14 inh,TROY NFkB inh,HIF-2a block
O=C(Nc1ccc(Cl)cc1)Nc1ccc(N2CCCC2)c(S(=O)(=O)Nc2ccccc2Cl)c1,-,-,-,75,-,-
COc1ccc(N=Cc2sc3ccccc3c2Cl)cc1,-,-,-,71,67,-
Cc1ccc(NC(=O)CSc2nnc(-c3cc(C)[nH]n3)n2N)c(C)c1,-,-,-,-,-,-
Cc1cc(SCc2cc(=O)n3ccsc3n2)nc2ccccc12,-,-,-,-,-,-
CC(=O)c1c(OCC(=O)O)ccc2c(C)cc(=O)oc12,-,-,-,-,-,-
CSc1ccc(/C=C/C(=O)Nc2ccccc2)cc1,-,-,-,72.3,-,-
Cc1nn(Cc2ccc(Cl)c(Cl)c2)c(C)c1NC(=O)c1sc2ccccc2c1Cl,-,-,-,58.4,-,-
COc1ccc(CNC[C@H]2O[C@@H](n3ccc(=O)[nH]c3=O)[C@H](O)[C@@H]2O)cc1,-,-,-,-,-,-
Oc1c(CN2CCN(c3ccccn3)CC2)cc(Cl)c2cccnc12,50,-,-,107,-,-
O=C(NCCO)c1cc2ccccc2c(=O)s1,-,-,-,-,-,-
Cn1c(=NC(=O)CCl)sc2ccccc21,-,94,-86,-,-,-
